The record followed here is PubChem BioAssay (EPA / NIEHS).

The structures appear in SMILES notation. Records with an inconclusive call do not appear. Calls of active or inactive are those of the source. Rule for the calls: active = hit-call score of the fitted dose curve at least 0.9, where 1 is the maximum; inconclusive = response in the unintended direction; inactive = score below 0.9.

Sequence of human Retinoic Acid Receptor gamma (RARg), RARG (gene 5916) (P13631 whole entry, looked up): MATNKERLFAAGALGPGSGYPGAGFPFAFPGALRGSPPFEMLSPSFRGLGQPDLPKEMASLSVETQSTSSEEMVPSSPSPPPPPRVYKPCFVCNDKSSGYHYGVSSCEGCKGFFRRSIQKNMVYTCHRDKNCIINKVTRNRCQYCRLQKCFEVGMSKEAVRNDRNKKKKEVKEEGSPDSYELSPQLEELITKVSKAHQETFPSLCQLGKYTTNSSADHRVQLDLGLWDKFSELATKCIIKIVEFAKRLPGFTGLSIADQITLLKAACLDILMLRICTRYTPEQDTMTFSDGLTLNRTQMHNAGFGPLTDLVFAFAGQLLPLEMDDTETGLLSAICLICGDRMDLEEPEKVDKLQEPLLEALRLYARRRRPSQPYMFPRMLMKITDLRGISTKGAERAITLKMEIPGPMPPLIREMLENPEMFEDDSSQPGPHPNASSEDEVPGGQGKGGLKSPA

This test deals with human Retinoic Acid Receptor gamma (RARg), RARG (gene 5916) (UniProt P13631). Description: ATG_RARg_TRANS: Attagene TRANS-FACTORIAL HepG2 Assay for human Retinoic Acid Receptor gamma (RARg) (AID 2283009).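 For AC50: AC50 is for reporter induction above DMSO meaning RARg activation.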 Here is the method:
ATG_TRANS is a cell-based, multiplexed-readout assay that uses HepG2, a human liver cell line, with measurements taken at 24 hours after chemical dosing in a 24-well plate.ATG_RARg_TRANS is one of 30 assay component(s) measured or calculated from the ATG_TRANS assay. It is designed to make measurements of mRNA induction, a form of inducible reporter, as detected with fluorescence intensity signals by Reverse transcription polymerase chain reaction (RT-PCR) and Capillary electrophoresis technology.Data from the assay component ATG_RARg_TRANS was analyzed into 1 assay endpoint. This assay endpoint, ATG_RARg_TRANS, was analyzed in the positive analysis fitting direction relative to DMSO as the negative control and baseline of activity. Using a type of inducible reporter, measures of mRNA for gain-of-signal activity can be used to understand the reporter gene at the transcription factor-level as they relate to the gene RARG. Furthermore, this assay endpoint can be referred to as a primary readout, because this assay has produced multiple assay endpoints where this one serves a reporter gene function. To generalize the intended target to other relatable targets, this assay endpoint is annotated to the nuclear receptor intended target family, where the subfamily is non-steroidal.
Human liver HepG2 cells are transiently transfected with multiple reporter transcription units (MRTUs) in 6-well plates using FuGene 6 reagent (Roche; 3 ml FuGene/1 mg DNA). The MRTU constructs are regulated by a cis-regulating element (promoter). […] A major difference between the CIS and TRANS system is that in CIS activities of endogenous TFs are measured, whereas the TRANS assay evaluates changes in activities of exogenous, chimeric NR-Gal4 proteins. […] At the end of 24 hour incubation, total RNA was isolated using TriZol reagent (Invitrogen). The isolated RNA is then reverse-transcribed using oligo(dT) primer and Mo-MLV reverse transcriptase (Invitrogen) with DNAse I (Ambion) treatment for 30 min. The one-tenth of the produced cDNA was amplified by PCR using Taq DNA polymerase (Invitrogen) and two reporter sequence-specific primers. The PCR products were fluorescently labeled by primer extension with 6-arboxyfluorescein (6-FAM) 5'-labeled reporter sequence-specific primer (2 min at 95 C, 20 s at 68 C and 10 min at 72 C) and these products were digested with 5U of HpaI (New England Biolabs) for 2h at 37 C. […] The raw capillary electrophoresis data was processed using Attagraph software (Attagene).
Take `C1=Cc2ccccc2C1`: the call was inactive.

For `Cn1c(=O)[nH]c2ncn(C)c2c1=O`, the outcome was inactive. Turning to `COC=O`, the call was inactive.

On to `CC(C)CC(O)Cc1ccccc1` (stereo not given), for which the call was inactive. For `Cc1cccc(C(=O)O)c1`, the compound was called inactive. Still for that read-out and setting: next, `C=C1C2CCC(C2)C1(C)C` (stereo not given): “inactive”.

Take `C=C(C)C(=O)OCCO`: the compound was called inactive. The same measure, in the same setting: next, `O=C1CCCC1`: “inactive”. On to `CCCCCCCCCCCCCCCC[N+](C)(C)CC`, for which the AC50 is 19.6 µM (active). As to `NC(=O)NNC(N)=O`, the compound was classed as inactive.

As to `Cc1c(C)c([N+](=O)[O-])c(C(C)(C)C)c([N+](=O)[O-])c1C`, the result was inactive. With `COc1cc(NC(=O)CC(C)=O)c(OC)cc1Cl`, the outcome was inactive. With `CCCCCCCCCCCCCCCC(=O)OCC`, the compound was called inactive.

As for `CCC(C)OC(=O)c1ccc(O)cc1` (stereo not given), the result was inactive. On the same count and under the same terms, next, `[Cl][Nd]([Cl])[Cl]`: “inactive”; `CCCCCCOc1cc(C)c(O)c(C)c1C`: “inactive”. For `CC(C)(Oc1ccc(C2CC2(Cl)Cl)cc1)C(=O)O` (stereo not given), the compound was called inactive. With `C=CC(C)(CCC=C(C)C)OC(=O)C(C)C` (stereo not given), the result was inactive. Take `C1=CCCC1`: the result was inactive. For the compound `C[Si](C)(CCCN)O[Si](C)(C)CCCN`, the compound was classed as inactive. On to `O=S(=O)(O)c1cc(S(=O)(=O)O)c2ccc3c(S(=O)(=O)O)cc(S(=O)(=O)O)c4ccc1c2c43`, for which the compound was called inactive. The same measure, in the same setting: next, `CCCCCCCCCCCCCCCC[n+]1ccccc1`: “inactive”; `O=C(O)c1ccccc1Nc1cccc(C(F)(F)F)c1`: “inactive”; `CNC(=S)NN`: “inactive”. On the same count and under the same terms, next, `O=C1c2cccc(O)c2C(=O)c2c(O)cc(CO)cc21`: “inactive”; `[Cl][In]([Cl])[Cl]`: “inactive”; `CC1(C)[C@H]2CC[C@]1(C)C(=O)C2`: “inactive”. The same measure, in the same setting: under `N#[N+]c1ccc2c(S(=O)(=O)[O-])cccc2c1O` stands “inactive”; under `CC(=O)Oc1ccc(C)cc1`, “inactive”. Consider `CCCNC(=O)NS(=O)(=O)c1ccc(Cl)cc1`, for which the compound was classed as inactive. Same read-out and setting: under `C=CCOCC(O)CCl` (stereo not given) stands “inactive”; under `CCO[Si](CCCN=C=O)(OCC)OCC`, “inactive”. Same read-out and setting: under `O=C(O)CC(C(=O)O)C(CC(=O)O)C(=O)O` (stereo not given) stands “inactive”; under `CC(=O)NS(=O)(=O)c1ccc(N)cc1`, “inactive”; under `O=C(O)Cc1c(Cl)ccc(Cl)c1Cl`, “inactive”. Same read-out and setting: next, `COc1cc(C)ccc1C(C)C`: “inactive”; `CCCCCCCC(C)=O`: “inactive”; `C=C(C)c1cccc(C(C)(C)N=C=O)c1`: “inactive”. Consider `c1ccc2c(c1)ccc1ncccc12`, for which the AC50 was 33.2 µM (active).

With `CCCCCCCOC(=O)CCC`, the compound was called inactive.
